# Reference: PubChem BioAssay AID1159606 (Sanford-Burnham Center for Chemical Genomics, 2016)
# Hit rate of the full screen: of about 360,000 compounds, about 7,300 (2%) were called active. No stated cut-off is given here; in the data, active means inhibition above about 50%; inactive means the rest. The sample as a whole holds a higher share of actives than the screen did.
# Assay: inhibitors of TWEAK-Fn14 signaling, primary screen, luciferase reporter cells, uHTS (AID 1159606)
# Conditions: TWEAK-stimulated Fn14 reporter cells, luciferase luminescence, 8 h; at 10 µM; stronger effect = higher value
row,Structure (SMILES),inhibition
1,O=C(COC(=O)c1ccccc1)c1ccc2c(c1)OCCO2,77.6% (active)
2,O=C(NCC(=O)N1CCN(c2ccccc2F)CC1)c1cccs1,-8.04% (inactive)
3,COc1ccc(CCNC(=O)COC(=O)Cc2cc(OC)c(OC)c(OC)c2)cc1,-9.86% (inactive)
4,O=C(Nc1cccc(Cl)c1)Nc1ccccc1NS(=O)(=O)c1cccs1,10.4% (inactive)
5,Cc1nc(NC(=O)c2ccc3c(c2)OCCO3)ccc1Br,30.4% (inactive)
6,CCOc1ccccc1-c1cc(C(=O)N2CCOCC2)c2ccccc2n1,-5.73% (inactive)
7,CCC(=O)N(Cc1cc2ccccc2[nH]c1=O)c1ccc(OC)cc1,-8.72% (inactive)
8,O=C1c2ccccc2C(Nc2ccc3c(c2)OCCO3)N1Cc1ccco1 (stereo not given),70.9% (active)
9,CC(Sc1nncn1C)C(=O)NCCC1=CCCCC1 (stereo not given),-1.74% (inactive)
10,NC(=O)C1CC(=O)N(c2ccc(OCC(=O)NCc3ccccc3)cc2)C1 (stereo not given),32.7% (inactive)
11,CCN(CC)CCn1cnc2c1c(=O)n(CCOC(=O)c1cc(OC)c(OC)c(OC)c1)c(=O)n2C,-2.5% (inactive)
12,COc1ccc(CCNC(=O)CCC(=O)NC2CCCCC2)cc1OC,4.09% (inactive)
13,O=C1NC(O)CCN1C1CC(O)C(CO)O1 (stereo not given),2.05% (inactive)
14,COc1cccc(-c2cnc3c(NC(C)=O)cc(-c4cccc(NC(C)=O)c4)cn23)c1,-0.58% (inactive)
15,Cc1cc(C(=O)COC(=O)C2CC2)c(C)n1-c1ccc(F)cc1,95.2% (active)
16,CC(NC(=O)COC(=O)c1ccc(Cl)cc1O)c1ccc(F)cc1 (stereo not given),-8.36% (inactive)
17,CN(C)c1nc(N)nc(CSc2nnnn2-c2cccc3ccccc23)n1,-0.11% (inactive)
18,CCOc1ccc(S(=O)(=O)N2CCN=C2Cc2ccccc2)cc1C,-1.14% (inactive)
19,O=C(/C=C/c1ccc(Cl)c([N+](=O)[O-])c1)c1ccc(O)cc1,84.1% (active)
20,COc1ccc(OC)c(/C(C)=N\NC(=O)c2cc3cc(Cl)ccc3n2C)c1,5.37% (inactive)
21,Cc1cccc(-n2c(SCC(N)=O)nc3c(c2=O)C2(CCCCC2)Cc2ccccc2-3)c1,54% (active)
22,O=C(CC1CCCCC1)NCc1ccc(F)cc1,7.42% (inactive)
23,CCc1ccccc1N1CN(Cc2ccco2)CNC1=S,-34% (inactive)
24,COc1ccc(/C=C/C(=O)c2ccc(NS(=O)(=O)c3ccc(C)cc3)cc2)cc1O,60.9% (active)
25,CCc1nc2ccc(C(=O)Nc3ccc(OC)c(OC)c3)cn2c1N(C)C(=O)c1cccc(OC)c1,-18.4% (inactive)
